Test results taken from PubChem BioAssay (NCATS).
Results filed as inconclusive are left out. Calls of active or inactive are those of the source. Calls follow the shape of the dose curve; as a rule, active = well fitted inhibition curve with a large enough effect; inconclusive = small, poorly fitted or top-dose-only effect; inactive = flat fitted curve, though single readings scatter.

Assays:
Experiment in all cases: Cytotoxic Profiling of Annotated Libraries Using Quantitative High-Throughput Screening (AID 1296008); also: nearly all actives have a fitted effect of over 60% in size
Settings in all cases: Five cell lines viability, CellTiter-Glo ATP luminescence, 48-72 h; max response: hits give low values
CRL-7250 = normal cell line; test system: CRL-7250
Method in brief: (§1)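 Cytotoxicity was measured as CellTiter-Glo ATP luminescence, read after 10 min at room temperature. Compound treatment of the cells lasted 48 or 72 hr at 37 degrees Celsius in a qHTS format.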

HEK293 = test system: HEK293
Method in brief: as §1

KB-3-1 = test system: KB-3-1
Method in brief: as §1

NIH3T3 = test system: NIH3T3
Method in brief: as §1
% is scaled to controls: 0 for no effect and ±100 for the full control effect; potency is read from the fitted curve at half-maximal effect.

COc1ccc(Cl)c(Nc2nc3ccccc3nc2NS(=O)(=O)c2cccc(NC(=O)C(C)(C)N)c2)c1
inactive: max response (CRL-7250) -18.5% | max response (HEK293) -13.5% | max response (KB-3-1) -5.68% | max response (NIH3T3) -15.2%

C=C1CC23CC1CCC2C12OC(=O)C(C)(CCC1O)C2C3C(=O)O (centres undefined)
inactive: outcome (CRL-7250) | max response (HEK293) 2.62% | outcome (KB-3-1) | max response (NIH3T3) 3.76%

CC(=O)C1=C(C)N(c2cccc(C(F)(F)F)c2)C(=O)N[C@H]1c1ccc(C#N)nc1
inactive: max response (CRL-7250) 2.3% | max response (HEK293) -4.03% | max response (KB-3-1) 1.77% | max response (NIH3T3) -21.8%

Cc1[nH]nc(C(F)(F)F)c1Cc1sc2c(c1C(=O)N1C[C@](C)(O)CO1)c(=O)n(C)c(=O)n2C(C)C
active: Potency (HEK293) 0.0517 µM | Potency (NIH3T3) 13 µM
inactive: max response (CRL-7250) -0.426% | max response (KB-3-1) 1.3%

COc1cc(N)c(Cl)cc1C(=O)NC[C@@H]1CCN2CCC[C@@H]12
inactive: max response (CRL-7250) -16.7% | max response (HEK293) -3.94% | max response (KB-3-1) -4.24% | max response (NIH3T3) -6%

Cn1c(=O)cc(N2CCCC(N)C2)n(Cc2cc(F)ccc2C#N)c1=O (centres undefined)
inactive: max response (CRL-7250) 3.15% | max response (HEK293) -7.1% | max response (KB-3-1) -0.0728% | max response (NIH3T3) -2.76%

CC1C(=O)CC2C3CCC(C(=O)O)C12CC3(C)CO (centres undefined)
inactive: max response (CRL-7250) -22.2% | max response (HEK293) 0.671% | max response (KB-3-1) 0.285% | max response (NIH3T3) -4.76%

COc1cc(Br)c(Nc2nc(-c3c(C)nc4ncccn34)cs2)c(Br)c1
active: Potency (CRL-7250) 4.61 µM | Potency (HEK293) 5.8 µM | Potency (KB-3-1) 2.31 µM | Potency (NIH3T3) 1.46 µM

O=C1CSc2ccccc2N1Cc1cccc(C(F)(F)F)c1
inactive: max response (CRL-7250) -9.14% | max response (HEK293) -20.3% | max response (KB-3-1) -14% | max response (NIH3T3) 4.03%

C[C@H](NC(c1cccc(C[P+](=O)O)c1)[C@H](C)O)c1ccc(Cl)c(Cl)c1 (some centres undefined)
inactive: outcome (CRL-7250) | max response (HEK293) -17.8% | outcome (KB-3-1) | max response (NIH3T3) 3.54%

CN(C)CC1CCOC1(c1ccccc1)c1ccccc1 (centres undefined)
inactive: max response (CRL-7250) -5.19% | max response (HEK293) -21.7% | max response (KB-3-1) 5.01% | outcome (NIH3T3)

Cc1[nH]c2ccccc2c1CCNC(=O)c1ccccc1F
inactive: max response (CRL-7250) -5.45% | max response (HEK293) 2.26% | max response (KB-3-1) 3.4% | max response (NIH3T3) 2.05%

CC1(C)[C@@H](O)CC[C@]2(C)[C@H]3CC=C4[C@@H]5C[C@](C)(C(=O)O)CC[C@]5(C)CC[C@@]4(C)[C@]3(C)CC[C@@H]12
inactive: max response (CRL-7250) -5.83% | max response (HEK293) 2.45% | max response (KB-3-1) 8.76% | max response (NIH3T3) 0.034%

COc1cc2c(cc1OC)N1C(=O)C[C@]34C=CCN5CC[C@@H]2[C@@H](CC3)[C@]514
inactive: outcome (CRL-7250) | max response (HEK293) -26.4% | max response (KB-3-1) 7.8% | max response (NIH3T3) -2.04%

O=C1CC2(CCCC2)[C@H](O)C(=O)N1CCCCN1CCN(c2ncccn2)CC1
inactive: max response (CRL-7250) 2.44% | max response (HEK293) -2.49% | max response (KB-3-1) -7.77% | max response (NIH3T3) -13.6%

CC1OC2OC(=O)C3(C)CC4=C(CO)C5=C(CC(=O)C4(C)C(C1=O)C23)C(C)(C)OC(=O)C5 (centres undefined)
inactive: max response (CRL-7250) -28.4% | max response (HEK293) -12.2% | max response (KB-3-1) 2.12% | max response (NIH3T3) -2.31%

C[C@@H]1O[C@@H](O[C@H]2[C@H](O[C@H]3[C@H](O[C@H]4CC[C@@]5(C)C(CC[C@]6(C)C5CC=C5[C@@H]7CC(C)(C)C[C@@H](O)[C@]7(C)CC[C@]56C)[C@@]4(C)CO)O[C@H](C(=O)O)[C@@H](O)[C@@H]3O)OC[C@H](O)[C@@H]2O)[C@H](O)[C@H](O)[C@H]1O (some centres undefined)
inactive: max response (CRL-7250) -3.42% | max response (HEK293) -4.78% | max response (KB-3-1) -1.37% | max response (NIH3T3) -4.51%

COc1c2ccoc2cc2oc(CO[C@@H]3O[C@H](CO)[C@@H](O)[C@H](O)[C@H]3O)cc(=O)c12
inactive: max response (CRL-7250) -0.0339% | max response (HEK293) 1.44% | max response (KB-3-1) -1.43% | max response (NIH3T3) -8.92%

O=C(O)/C=C/c1ccc(O)c(O[C@@H]2O[C@H](CO)[C@@H](O)[C@H](O)[C@H]2O)c1
inactive: outcome (CRL-7250) | max response (HEK293) -13.2% | outcome (KB-3-1) | max response (NIH3T3) 4.37%

C/C=C/c1ccc2oc(-c3ccc(O)c(OC)c3)c(C)c2c1
inactive: max response (CRL-7250) -27.9% | max response (HEK293) -4.11% | max response (KB-3-1) 6.52% | max response (NIH3T3) -2.29%

C/C(=C\CCC(C)CCO)C(=O)O[C@@H]1[C@@H](O)[C@H](OC2OC=C(C(=O)O)C3CCC(C)(O)C23)O[C@H](CO)[C@H]1O (some centres undefined)
inactive: outcome (CRL-7250) | max response (HEK293) 0.262% | outcome (KB-3-1) | max response (NIH3T3) -17.6%
